This is a sample that favours compounds with a hit; in the whole collection about 3% have one here.
PAX8 reporter – inhibitors of PAX8-driven TPO luciferase reporter, primary screen, RMG-I cells, single concentration. SteadyGlo, 24 h. inhibition, % at 12.6 µM. 360,000 tested, 1.2% active;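 active = mean replicate inhibition at least 60% with every replicate also reaching 60%; inconclusive = only one of the two criteria is met; inactive = mean below 60% and not all replicates reaching 60%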;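 also: luciferase light reporting Pax8 driven TPO promoter activity; plate controls were median of neutral control wells for no effect and mitoxantrone controls for full effect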
MITF TRPM1 inh – inhibitors of MITF-dependent TRPM1 promoter reporter, primary screen, cell-based, SK-MEL-5, single point, luciferase; SK-MEL-5 TRPM1 promoter luciferase, 24 h; inhibition, % at 12.5 µM; 330,000 tested, 0.83% active; AID 488899, 2010;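 active = mean inhibition across replicates of 60% or more, whatever share of single replicates reaches that level; inconclusive = some that reach 60%, reason not given; inactive = mean inhibition across replicates below 60%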
ABHD5 PLIN5 PPI – ABHD5-PLIN5 interaction inhibitors, primary screen, cell lysate, split luciferase complementation, luminescence. AID 602281, 2012. inhibition, % at 4 µM. 360,000 tested, 0.78% active. Split G. princeps luciferase complementation, 4 h. Perilipin-5 (Homo sapiens) + 1-acylglycerol-3-phosphate O-acyltransferase ABHD5 (Homo …;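 active = inhibition above the mean inhibition across every tested compound plus 3 SD, cut at about 22% in these data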;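 also: 0% = DMSO only wells and the 100% control is not disclosed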
Target sequence (Q00G26 whole entry, looked up): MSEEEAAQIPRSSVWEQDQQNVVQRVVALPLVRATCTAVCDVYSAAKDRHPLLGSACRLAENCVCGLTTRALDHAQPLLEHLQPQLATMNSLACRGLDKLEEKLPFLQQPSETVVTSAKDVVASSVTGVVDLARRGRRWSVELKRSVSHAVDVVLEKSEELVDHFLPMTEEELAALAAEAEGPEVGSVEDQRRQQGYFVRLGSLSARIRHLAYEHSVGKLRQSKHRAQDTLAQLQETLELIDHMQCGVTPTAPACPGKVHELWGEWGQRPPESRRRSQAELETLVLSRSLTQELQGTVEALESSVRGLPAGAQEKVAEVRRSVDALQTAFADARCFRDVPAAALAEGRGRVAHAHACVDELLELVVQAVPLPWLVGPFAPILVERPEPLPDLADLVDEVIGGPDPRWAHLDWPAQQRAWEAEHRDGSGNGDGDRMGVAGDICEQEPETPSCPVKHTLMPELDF
Target sequence (Q8WTS1 whole entry, looked up): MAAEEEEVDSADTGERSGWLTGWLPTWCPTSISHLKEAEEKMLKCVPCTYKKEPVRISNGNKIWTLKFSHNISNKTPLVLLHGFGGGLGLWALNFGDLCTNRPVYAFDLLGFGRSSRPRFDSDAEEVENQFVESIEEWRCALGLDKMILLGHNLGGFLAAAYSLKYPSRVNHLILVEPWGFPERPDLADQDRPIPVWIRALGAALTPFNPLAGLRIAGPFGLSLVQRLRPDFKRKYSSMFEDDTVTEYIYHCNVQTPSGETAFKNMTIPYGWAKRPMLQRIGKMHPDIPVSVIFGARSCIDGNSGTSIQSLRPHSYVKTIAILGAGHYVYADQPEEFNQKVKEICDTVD
Peg3 promoter – Peg3 promoter-driven luciferase inhibitors, primary screen, cell-based, HeLa, luciferase luminescence; HeLa PEG-Prom luciferase reporter, overnight; inhibition, % at 20 µM; 360,000 tested, 1.7% active; AID 588405, 2011;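 active = inhibition of at least 50% at 20 µM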
EWS-Fli block – EWS/Fli-driven NR0B1 reporter inhibitors, primary screen, A673 cells, NR0B1 luciferase, luminescence, MLPCN library. viability-normalised. inhibition, % at 12.6 µM. 350,000 tested, 0.67% active;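 active = mean inhibition of at least 50% after viability correction, with every replicate also passing that limit; inconclusive = mean reaches 50% but only one of two replicates passes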;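 also: firefly luciferase signal divided by Alamar Blue viability fluorescence both relative to DMSO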
Shn3 3UTR inh – reduction of Shn3 3'UTR firefly luciferase signal, primary screen, Schnurri-3 inhibitor project, cell-based, Clone20 osteoblasts, set 2 | Clone20 osteoblast Shn3 3'UTR firefly luciferase, 24 h | inhibition, % at 12.5 µM | 360,000 tested, 0.52% active;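 active = mean inhibition of at least 75% with every replicate also reaching 75%; inconclusive = mean inhibition at least 75% but some replicate below; inactive = mean inhibition below 75%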;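 also: 0% = median of neutral control wells and 100% = pilot-screen positive control compound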
Numbers without * were called inactive; ? = inconclusive; nt = not tested or not shown.

SMILES | PAX8 reporter | MITF TRPM1 inh | ABHD5 PLIN5 PPI | Peg3 promoter | EWS-Fli block | Shn3 3UTR inh
O=[N+]([O-])c1cc2c(ccc3occc32)o1 | 107* | nt | nt | nt | 37 | nt
C#CCOCCOCCOCCNc1nc(N2CCN(C(=O)CCCCCCCCCCNC(=O)Cn3cc(C[C@@H](C)O)nn3)CC2)nc(N2CCN(C(=O)CCCCCCCCCCNC(=O)[C@H](CCCCN)n3cc(C[C@@H](C)CC)nn3)CC2)n1 | nt | 83* | 43* | 99* | nt | 84
CC(=O)c1ccc(-c2cnc3c(NC=O)cc(-c4ccc(C(=O)NC5CC5)cc4)cn23)cc1 | 45 | nt | 7 | 63* | 4 | 41
COc1ccccc1Nc1nc(-c2ccccc2)nc2ccccc12 | -22 | -5 | -4 | 16 | 8 | -26
Cc1noc(C)c1S(=O)(=O)N(C)C[C@H]1OCCCC[C@@H](C)Oc2ccc(NC(=O)Nc3ccc(F)cc3)cc2C(=O)N([C@@H](C)CO)C[C@H]1C | 27 | nt | nt | nt | 0 | nt
CCC(=O)Nc1ccc(C(=O)Cn2ncc(Cl)c(Cl)c2=O)cc1 | 78* | ? | -1 | 106* | 0 | nt
O=C(CCl)Nc1cn(-c2ccccc2)nc1-c1ccc(F)cc1 | -32 | 46 | -1 | 49 | 33 | 96*
C[C@@H]1CCCCO[C@H](CN(C)Cc2ccc(C(F)(F)F)cc2)[C@H](C)CN([C@@H](C)CO)C(=O)c2cc(NS(=O)(=O)c3ccc(Cl)cc3)ccc2O1 | 105* | nt | nt | nt | 27 | nt
CN(Cc1ccccc1)C1=CC(=[N+]2CCCCC2)CC(C)(C)C1 | 74* | 77* | 18 | 18 | 23 | 85
C[C@@H]1CN([C@H](C)CO)C(=O)c2cc(NC(=O)Nc3ccc(F)cc3)ccc2O[C@@H]1CN(C)Cc1ccc(C(=O)O)cc1 | 3 | nt | nt | nt | 6 | nt
O=C(NCc1ccc(F)cc1)[C@H]1[C@H](CO)[C@H]2Cn3c(cccc3=O)[C@H]2N1C(=O)c1cccnc1 | nt | nt | nt | nt | 6 | nt
CCN1CCN(CCNC(=O)c2ccc3nc(-c4cccc(C)c4)c(-c4cccc(C)c4)nc3c2)CC1 | 7 | 87* | 5 | 91* | 21 | 5
C[C@@H]1CN([C@@H](C)CO)C(=O)Cc2cc(NC(=O)Nc3ccc4c(c3)OCO4)ccc2O[C@@H]1CN(C)Cc1ccc(C(=O)Nc2ccccc2N)cc1 | 9 | nt | nt | nt | 25 | nt
CCOC(=O)C(c1ccccc1)C(Nc1ccc(F)cc1)c1ccccn1 (stereo not drawn) | 34 | 7 | 3 | 19 | 21 | 8
CSc1ccc(/C=C/C(=O)c2ccc(NC(=O)C(C)C)cc2)cc1 | nt | -4 | 23* | -3 | nt | 11
O=C(NCc1nnnn1-c1ccc(F)cc1)c1ccc([N+](=O)[O-])o1 | 70* | 34 | 1 | 3 | 8 | -27
CC(C)CNc1ncnc2c1ncn2[C@H]1CN(Cc2ccco2)C[C@@H](CO)O1 | 84* | nt | 0 | 17 | -10 | 4
COC(=O)C1=C(C(=O)OC)[C@@H]2N(Cc3ccccc3)c3ccccc3[C@@]23C[C@@H](C(=O)OC)N(C(C)=O)C3=N1 | -9 | 12 | -4 | 24 | 8 | -2
CO[C@@H]1CN(C)C(=O)c2cc(NC(=O)Nc3cccc(F)c3)ccc2OC[C@@H](C)N(C(=O)C2CC2)C[C@@H]1C | 10 | nt | nt | nt | 4 | nt
NC(=O)C1CCN(C(=O)c2cc(-c3ccc(Cl)cc3)nc3ccccc23)CC1 | nt | 4 | 1 | -15 | -1 | -23
C[C@@H]1CN([C@H](C)CO)C(=O)c2cc(NC(=O)c3ccncc3)ccc2O[C@@H](C)CCCCO[C@@H]1CN(C)CC1CCCCC1 | -1 | nt | nt | nt | nt | nt
Cc1ccccc1S(=O)(=O)N1[C@@H]2CNC[C@H]1C2c1ccc(-c2ccncc2)cc1 (stereo partly drawn) | 6 | nt | nt | nt | 8 | nt
CC1=Nc2cc(C(=O)NCC3CCCO3)ccc2Sc2ccc(Br)cc21 (stereo not drawn) | 24 | 21 | 4 | 17 | 55* | nt
C=CCOC(=O)C1=C(C)N(C)C(=O)NC1c1cc2c(cc1Br)OCO2 (stereo not drawn) | nt | -2 | -2 | 67* | nt | -3
CNc1cncc(-c2cc(C)c(O)c(C)c2)n1 | -15 | nt | -3 | -27 | 52* | -33
SMILES | PAX8 reporter | MITF TRPM1 inh | ABHD5 PLIN5 PPI | Peg3 promoter | EWS-Fli block | Shn3 3UTR inh
O=C(Nc1ccc2nc3n(c(=O)c2c1)CCCCC3)c1ccccc1[N+](=O)[O-] | -9 | -37 | 5 | -35 | nt | -13
O=S(=O)(Nc1nc2ccccc2nc1Nc1cccc(S(=O)(=O)N2CCCCC2)c1)c1ccccc1 | 27 | 17 | 3 | 69* | 22 | 25
Cc1ccc(/C=N/NC(=O)c2cc(-c3ccncc3)nc3ccccc23)o1 | 27 | 29 | 2 | 4 | nt | 23
CNc1c2cccc(C)c2nc2c(C(=O)NCCN(C)C)cccc12 | 36 | 100* | 1 | 108* | 58* | 97*
CN(C)CCNC(=O)c1cccc(-c2cnc3c(NC=O)cc(/C=C/c4ccccc4)cn23)c1 | ? | nt | 13 | 97* | 15 | 3
COc1ccccc1CN1C[C@@H]2N[C@H](C1)C2c1ccc(/C=C/c2ccccc2)cc1 (stereo partly drawn) | -2 | nt | nt | nt | -15 | nt
C=CCOC(=O)[C@H]1[C@@H]2C(=O)O[C@@H](c3ccccc3)[C@@H](c3ccccc3)N2[C@@H](c2ccc(OCCOC(=O)[C@@H]3C[C@@H]4C(=O)N[C@@H](Cc5ccccc5)C(=O)N4[C@@H]3c3ccc(O)cc3)cc2)[C@]12C(=O)Nc1ccc(I)cc12 | 10 | nt | nt | nt | 6 | nt
C[C@H](CO)N1C[C@H](C)[C@@H](CN(C)CC2CCCCC2)Oc2ccc(NC(=O)Nc3ccc4c(c3)OCO4)cc2CC1=O | 90* | nt | nt | nt | 0 | nt
O=C(C[C@H]1CC[C@@H](NS(=O)(=O)c2ccccc2F)[C@@H](CO)O1)NCCCN1CCOCC1 | -13 | nt | nt | nt | 5 | nt
COc1ccc(C/C(N)=N/OC(=O)c2ccc(Cl)cc2)cc1 | -21 | -8 | -2 | 3 | -6 | -1
C[C@H]1CCCCO[C@@H](CN(C)Cc2ccc(C(F)(F)F)cc2)[C@@H](C)CN([C@@H](C)CO)C(=O)c2cc(NS(=O)(=O)c3ccccc3)ccc2O1 | 87* | nt | nt | nt | -19 | nt
